Shown is part of a subset that was picked to be rich in hits.
Shiga inhibitor: inhibitors of Shiga toxin in Vero cells; Vero cells, Shiga toxin protein synthesis inhibition reporter; inhibition, % at 38.7 µM; 9.2% of 290,000 active; in the data active means inhibition mostly above about 28%, no sharp cut-off; inactive means mostly below about 43%; further: 0% is about no effect
TbPYK inhibitor: T. brucei pyruvate kinase inhibition; 0.12% of 410,000 active; AID 624173; Potency, µM (series often up to 76.8 µM), for inactives: top-dose activity, negative = inhibition, hits mostly inhibitors; TbPYK enzyme, Kinase-Glo Plus ATP luminescence, 45 min; Q57TT1; further: potency means the concentration at half of the fitted maximal effect; on the % scale 0 is the no-effect control and ±100 the full control effect; nearly all actives have a fitted effect of over 50% in size
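Enzyme and substrate buffer are dispensed first and compound is pin-transferred. ADP at 130 uM final then starts the reaction, which runs 45 min at room temperature. Detection reagent is added for 10 min before luminescence is imaged.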
Cycloheximide cs: counter-screen hit for Shiga toxin inhibitors, cycloheximide. cell reporter, cycloheximide protein synthesis inhibition counterscreen. max response, %. 12% of 300,000 active. AID 2314; in the data active means max response mostly above about 13%, no sharp cut-off; inactive means mostly below about 14%; further: read at 38.3 µM for the half of the compounds with a filed dose; 0% is about no effect
LmPK inh: LmPK (Leishmania mexicana) enzyme inhibition. purified LmPK, Kinase-Glo ATP luminescence, 1 h. Potency, µM (highest dose often 57.5 µM), for the others: at the highest dose activity change, negative = inhibition, actives largely listed as inhibitors. 0.37% of 290,000 active. AID 1721; further: potency means the concentration at half of the fitted maximal effect; on the % scale 0 is the no-effect control and ±100 the full control effect
Target sequence (Q27686 whole entry, looked up): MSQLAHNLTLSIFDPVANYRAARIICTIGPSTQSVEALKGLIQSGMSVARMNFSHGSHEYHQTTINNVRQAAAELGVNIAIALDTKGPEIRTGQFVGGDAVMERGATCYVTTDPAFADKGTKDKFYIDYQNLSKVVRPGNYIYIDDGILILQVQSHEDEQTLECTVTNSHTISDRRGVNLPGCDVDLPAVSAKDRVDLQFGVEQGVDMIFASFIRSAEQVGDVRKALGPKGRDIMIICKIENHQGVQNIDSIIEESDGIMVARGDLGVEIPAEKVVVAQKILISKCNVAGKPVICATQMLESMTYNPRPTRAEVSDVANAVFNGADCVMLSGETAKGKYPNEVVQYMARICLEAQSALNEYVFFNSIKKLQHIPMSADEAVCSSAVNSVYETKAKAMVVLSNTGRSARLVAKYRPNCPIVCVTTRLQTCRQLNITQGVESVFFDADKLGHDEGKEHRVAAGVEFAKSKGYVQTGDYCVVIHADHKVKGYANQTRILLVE
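Purified LmPK (0.1 nM) converted ADP (0.1 mM) to ATP with PEP (0.5 mM) in imidazole buffer pH 7.2 with KCl and MgCl2, 1 h at room temperature. ATP was read by Kinase-Glo luminescence; data normalized to uninhibited and no-enzyme controls.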
Giardia FBPA inh: inhibitors of Giardia lamblia fructose-1,6-bisphosphate aldolase | A8B2U2 | 0.71% of 290,000 active | purified Giardia FBPA | Potency, µM (top dose mostly 59.6 µM), for inactives: at the top dose activity, negative = inhibition, actives largely listed as inhibitors; further: potency means the concentration at half of the fitted maximal effect; on the % scale 0 is the no-effect control and ±100 the full control effect; nearly all actives have a fitted effect of over 55% in size
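Giardia FBPA (40 nM reagent) was preincubated 10 min at RT with compound (up to 57.5 uM final), then substrate plus GAPDH/TPI/NAD/arsenate coupling system with diaphorase/resazurin was added; resorufin fluorescence (525/598 nm) was read after 20 min.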
Sm TGR inh: S. mansoni TGR enzyme inhibition; Q962Y6; purified TGR, DTNB reduction, TNB absorbance 405 nm; Potency, µM (top dose mostly 114 µM), without a hit: top-dose activity change, negative = inhibition, most hits filed as inhibitors; 3% of 360,000 active; further: potency means the concentration at half of the fitted maximal effect; on the % scale 0 is the no-effect control and ±100 the full control effect; nearly all actives have a fitted effect of over 60% in size
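First, TGR (20 nM dispensed) and NADPH were mixed with compound. Second, a 15 min room-temperature incubation followed. Third, further NADPH and then DTNB were added to start the reaction. Finally, TNB absorbance was monitored kinetically.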
* marks the source's active call; other numbers are inactive results; ? = inconclusive; . = no result shown; [ ] = another dose, or the depositor's remark. Unless noted, the call rests on the fitted dose curve; in most records, active means well fitted curve in the direction sought with a large enough effect; inconclusive means small, poorly fitted or top-dose-only effect, or another doubt; inactive means no such curve, though single readings can be large; an effect the other way counts as inactive or inconclusive.

SMILES | Shiga inhibitor | TbPYK inhibitor | Cycloheximide cs | LmPK inh | Giardia FBPA inh | Sm TGR inh
CC1(C)OC(=O)C(=CNn2cnc3ccccc3c2=O)C(=O)O1 | 29.1 | -7.6% | 32.3* | -2.8% | -12.0% | -14.2%
Cc1nnc(NC(=O)c2cc(-c3ccco3)nc3ccccc23)s1 | . | . | . | . | . | 7.94µM*
C(=N\Nc1nc(-c2ccccc2)cs1)/c1ccncc1 | 51.1* | -7.6% | 42.8* | -0.2% | -10.9% | -15.3%
COc1ccccc1-c1cc(C(F)(F)F)nc(S(C)(=O)=O)n1 | -15.3 | -4.0% | -2.6 | 2.7% | 2.2% | 28.2µM*
C=CCSC1=N/C(=C\c2ccc(C)o2)C(=O)S1 | -10.4 | -3.7% | 2.0 | 12.7% | -23.2% | 39.8µM*
CCOc1ccc(N2CC(NC(=O)C(=O)c3c[nH]c4ccccc34)CC2=O)cc1 (stereo not drawn) | . | 4.8% | . | . | . | 0.5%
Cn1c(SCC(=O)N2CCCc3ccccc32)ncc(C(=O)Nc2ccccc2)c1=O | . | 2.6% | . | . | . | -30.7%
COc1cccc(CNC(=O)c2cc(C)nc3c2c(C)nn3-c2ccc(C)cc2)c1 | . | 3.2% | . | . | . | 1.2%
Cc1cc(Oc2c(C(F)(F)F)oc3c(CN4CCC(C)CC4)c(O)ccc3c2=O)cc(C)c1Cl | . | 2.3% | . | . | . | 7.3%
O=C(c1ccc(Cl)s1)N1CCN(c2ccccc2)CC1 | 28.1* | -10.8% | 17.4* | 2.4% | 10.3% | -1.1%
COc1cc([C@H]2Oc3cc([C@H]4Oc5cc(O)cc(O)c5C(=O)[C@@H]4O)ccc3O[C@@H]2CO)ccc1O | -5.5 | -1.9% | -2.0 | -6.8% | 1.0% | -17.1%
C/C(=N\NC(=O)c1ccccc1F)c1ccc2c(c1)Nc1ccccc1S2 | 64.8* | -1.0% | 33.5* | 3.4% | 2.2% | -10.7%
CC(=O)NCCNc1ncnc2ccc(-c3ccc(C(=O)N(C)C)cc3)cc12 | . | . | . | . | -4.8% | .
Cc1ccc2nc(NC(=O)c3cc(-c4ccco4)nc4ccccc34)sc2c1 | 35.1 | -1.3% | 23.7* | 1.1% | 2.1% | -3.7%
COc1ccccc1CNC(=O)c1ccc(N2CCCC2)c(NC(=O)NCc2ccc(F)cc2)c1 | . | 3.8% | . | . | . | 8.8%
Oc1ccccc1N1CCN(c2ccc3ccccc3n2)CC1 | 101.6* | 2.6% | 41.6* | 1.7% | 4.4% | -18.5%
CCOC(=O)c1c(N/N=C/c2ccncc2)n[nH]c1C | 49.9* | 0.6% | 25.2 | -15.5% | 8.8% | 3.2%
CCOC(=O)c1ccc(NS(C)(=O)=O)cc1 | -12.4 | -6.7% | -4.3 | 3.1% | 0.0% | -21.1%
CC(C)Oc1ccc(CNC(=O)C2COc3ccccc3C2)cc1 (stereo not drawn) | . | 2.5% | . | . | . | 0.1%
Cc1ccc(-c2n[nH]c(=S)n2C)cc1 | -13.8 | -18.3% | -4.2 | 1.3% | -8.3% | 0.0%
COc1cc(C(=O)OCCCN2CCOCC2)ccc1O | 15.9 | 3.9% | 17.2* | 5.7% | 1.5% | 1.5%
Cc1cc(C)c2sc(NC(=O)C3CC3)nc2c1 | 42.4* | -3.0% | 26.5* | -1.7% | 4.7% | -23.4%
c1csc(-c2csc(-c3cccs3)n2)c1 | 118.4* | 0.9% | 30.0* | -10.7% | -5.9% | 0.0%
CCOC(=O)c1ccc(Nc2c(CC)c(C)nc3ncnn23)cc1 | -2.5 | 1.4% | -0.7 | -6.3% | 6.3% | -1.7%
C/C(CC(=O)N1CCN(C=O)CC1)=N\NC(=O)c1cccc([N+](=O)[O-])c1 | 47.8 | 0.9% | 10.9 | -2.4% | -24.2% | -2.8%[57.1 µM]
SMILES | Shiga inhibitor | TbPYK inhibitor | Cycloheximide cs | LmPK inh | Giardia FBPA inh | Sm TGR inh
CC(=O)Nc1ccc(NC(=O)CSc2nnc(NC(=O)c3cccc(F)c3)s2)cc1 | 11.5 | -10.4% | 10.1 | -7.3% | . | -10.1%
COc1ccc2c(c1)OC(C)(C)C(c1ccccc1)C2c1ccc(OCCN2CCCC2)cc1 (stereo not drawn) | . | 1.9% | . | . | . | .
Cc1nc(NC(=O)/C=C/c2ccc(F)cc2)sc1C(=O)N(C)C | -3.1 | -4.6% | 8.2 | -1.0% | 1.5% | -0.8%
CC(=O)Nc1ccc(C(=O)c2ccccc2)cc1 | 33.6 | -10.8% | 16.1* | 0.0% | 1.0% | -2.0%
COc1ccc(N2C(=O)CC(N3CCC(O)(c4cccc(C(F)(F)F)c4)CC3)C2=O)cc1 (stereo not drawn) | 20.8 | 4.4% | 4.7 | 1.4% | 13.2% | 39.8µM*
COc1ccc(OC)c([N+](=O)[O-])c1C(N)=O | -21.8 | -5.2% | -1.7 | 1.7% | ? | 79.4µM*
COc1cc(C2Nc3ccccc3C(=O)N2c2ccccc2)c(Br)cc1OCC(=O)O (stereo not drawn) | 24.0* | -2.4% | 12.2 | 3.1% | 4.6% | 22.7%
O=C(NCc1ccccc1)c1ccc2c(c1)OCCO2 | 26.4 | 7.0% | 22.7* | -3.4% | 1.5% | -22.7%
COc1ccc(C(=O)n2nc(-c3ccc(Cl)cc3)nc2NCc2ccco2)cc1 | . | 5.0% | . | . | . | -3.2%
Cc1cc(C)cc(C(=O)Nc2cccnc2Cl)c1 | -4.9 | 0.5% | -4.3 | -3.8% | -7.3% | 2.5%
COc1cc2c(cc1NC(=O)CSc1nc3cc(Cl)ccc3s1)oc1ccccc12 | -7.0 | -13.6% | -4.7 | -5.2% | 4.9% | -6.6%
Cc1nc(-c2ccccc2)c(-c2ccncc2)o1 | -10.4 | . | -2.2 | . | 5.5% | .
O=[N+]([O-])c1ccc(Sc2ncc3ccccn23)nc1 | 17.4 | -2.0% | -3.2 | 5.7% | -1.0% | 44.7µM*
CCc1ccc(/C=C2/C(=O)NC(=O)N2C(C)=O)cc1 | 24.4 | -2.8% | 37.5* | 0.0% | -3.7% | -21.6%
NCCC1CCCC(CCN)N1 (stereo not drawn) | . | 4.0% | . | . | 0.4% | 2.6%
O=C(COc1ccccc1[N+](=O)[O-])N/N=C/C=C/c1ccco1 | 39.4 | -19.5% | 8.4 | -1.4% | . | 35.5µM*
c1csc(-c2nc3ccccc3[nH]2)c1 | 65.2* | 1.1% | 36.0* | ? | -7.5% | -24.6%
CCOC(=O)c1sc(=NC(=O)c2cccc(OC)c2)n(C)c1C | 59.1* | 6.9% | 36.4* | 2.5% | 2.6% | 8.4%
Cc1ccc(CNC(=O)Cc2c(C)c3c(cc(C)c4c(C)coc43)oc2=O)cc1 | . | 0.3% | . | . | . | 0.1%
COc1cccc(NC(=O)Nc2ccc3nsnc3c2)c1 | 96.9* | -11.1% | 30.5* | 0.3% | -10.2% | 2.8%
Cc1ccc(C(=O)c2cn(Cc3cccc(C)c3)c3nc(C)ccc3c2=O)cc1 | . | -1.7% | . | . | . | 7.3%
COc1ccccc1CCNC(=O)C(C)Sc1nc(-c2ccccc2)cc(C(F)(F)F)n1 (stereo not drawn) | . | 7.3% | . | . | . | -9.4%

Source: PubChem
